The nature of this test: BHK-21 cell cytotoxicity, cytotoxicity control for flavivirus guanylyltransferase probe project, secondary screen (AID 624078). Conditions: BHK-21 cell viability cytotoxicity; series mostly up to 100 µM.

Results with a measured potency or affinity are listed apart. Active and inactive are the calls of the source. How the calls were made is not given here.

For `Cn1c(=O)c2[nH]c(-c3ccccc3)c(O)c2n(C)c1=O`, the compound was called inactive.

Source of the values: PubChem BioAssay AID624078 (Southern Research Specialized Biocontainment Screening …, 2012).
